Test results taken from PubChem BioAssay (NCATS).
“And” between values parts separate entries of the source, which are not always exact repeats. Identical values can stand only once. Results filed as inconclusive are left out. The source holds several records for some structures; these can differ, active in one and inactive in another. The source made the active and inactive calls. Calls follow the shape of the dose curve; as a rule, active = well fitted inhibition curve with a large enough effect; inconclusive = small, poorly fitted or top-dose-only effect; inactive = flat fitted curve, though single readings scatter.

Key:
[1] = tested on: CRL-7250; assay: Cytotoxic Profiling of Annotated Libraries Using Quantitative High-Throughput Screening (AID 1296008); details: Five cell lines viability, CellTiter-Glo ATP luminescence, 48-72 h; max response: stronger effect = lower value
How it was run: (§1)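 Cells exposed to compounds for 48 or 72 hr at 37 degrees Celsius. Viability read as ATP-coupled luminescence with CellTiter-Glo after 10 min at room temperature.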

[2] = tested on: HEK293; assay: as above; details: Five cell lines viability, CellTiter-Glo ATP luminescence, 48-72 h; max response: stronger effect = lower value
How it was run: as §1

[3] = tested on: KB-3-1; assay: as above; details: Five cell lines viability, CellTiter-Glo ATP luminescence, 48-72 h; max response: stronger effect = lower value
How it was run: as §1

[4] = tested on: NIH3T3; assay: as above; details: Five cell lines viability, CellTiter-Glo ATP luminescence, 48-72 h; max response: stronger effect = lower value
How it was run: as §1

[5] = tested on: HACAT; assay: qHTS assay to identify novel small-molecules to repurpose for Merkel cell carcinoma treatment (AID 1296009); details: MCC and control cell lines, CellTiter-Glo viability, 72 h; at 44.8 µM (top of the series) unless noted
How it was run: (§2)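 Dose-response viability screen; 72 hr exposure at 37 degree celsius; CellTiter-Glo added, 10 min room temperature, luminescence read; RLUs scaled between no-cell and DMSO wells.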

[6] = tested on: MCC-13; assay: as above; details: MCC and control cell lines, CellTiter-Glo viability, 72 h; series mostly up to 46 µM
How it was run: as §2

[7] = tested on: MCC-26; assay: as above; details: MCC and control cell lines, CellTiter-Glo viability, 72 h; series mostly up to 46 µM
How it was run: as §2

[8] = tested on: MKL-1; assay: as above; details: MCC and control cell lines, CellTiter-Glo viability, 72 h; series mostly up to 46 µM
How it was run: as §2

[9] = tested on: MKL-2; assay: as above; details: MCC and control cell lines, CellTiter-Glo viability, 72 h; series mostly up to 46 µM
How it was run: as §2

[10] = tested on: UISO; assay: as above; details: MCC and control cell lines, CellTiter-Glo viability, 72 h; series mostly up to 46 µM
How it was run: as §2

[11] = tested on: HaCat; assay: Cytotoxic Profiling of Annotated Libraries Using Quantitative High-Throughput Screening (AID 1296008); details: Five cell lines viability, CellTiter-Glo ATP luminescence, 48-72 h; max response: stronger effect = lower value
How it was run: as §1

[12] = tested on: HEK293T; assay: qHTS assay to identify novel small-molecules to repurpose for Merkel cell carcinoma treatment (AID 1296009); details: MCC and control cell lines, CellTiter-Glo viability, 72 h; at 44.8 µM (top of the series)
How it was run: as §2

[13] = tested on: NIH3T3; assay: as above; details: MCC and control cell lines, CellTiter-Glo viability, 72 h; at 44.8 µM (top of the series) unless noted
How it was run: as §2
% is scaled to controls: 0 for no effect and ±100 for the full control effect; potency is read from the fitted curve at half-maximal effect.
Also: nearly all actives have a fitted effect of over 60% in size.

CCC(C)n1ncn(-c2ccc(N3CCN(c4ccc(OC[C@H]5CO[C@](Cn6cncn6)(c6ccc(Cl)cc6Cl)O5)cc4)CC3)cc2)c1=O (stereo not given in full)
inactive: max response [1] -2.71% | max response [3] -3.28% and -9.44% and -24.5% | max response [4] -7.51% | outcome [5] | Potency [6] | Potency [7] | Potency [8] | Potency [9] | Potency [10]
active: Potency [2] 2.82 µM

CC1(C)Cc2c(-c3ccccc3)c(-c3ccc(Cl)cc3)c(CC(=O)O)n2C1
active: Potency [2] 14.6 µM
inactive: max response [1] 2.44% | max response [11] -5.26% and -28.4% | max response [3] -7.08% | max response [4] -5.92% | Potency [6] | Potency [7] | Potency [8] | Potency [9] | Potency [10]

C[C@]1(c2nc3c(C(N)=O)cccc3[nH]2)CCCN1
inactive: max response [1] -16.5% | max response [2] -23.2% | max response [3] -0.184% | max response [4] -22% | Potency [6] | Potency [7] | Potency [8] | Potency [9] | Potency [10]

CN[C@@H](C)C(=O)N[C@H]1CCCC[C@H]2CC[C@@H](C(=O)N[C@@H](c3ccccc3)c3cn(CCCCc4ccc(CCCCn5cc([C@@H](NC(=O)[C@@H]6CC[C@@H]7CCCC[C@H](NC(=O)[C@H](C)NC)C(=O)N76)c6ccccc6)nn5)cc4)nn3)N2C1=O
inactive: max response [1] -4.97% | outcome [2] | outcome [11] | outcome [4] | outcome [5] | outcome [12] | Potency [6] | Potency [7] | outcome [13]
active: Potency [8] 23.5 µM | Potency [9] 9.35 µM

O=C(c1cc(Cc2n[nH]c(=O)c3ccccc23)ccc1F)N1CCN(C(=O)C2CC2)CC1
active: Potency [1] 9.35 µM | Potency [10] 16.6 µM
inactive: max response [2] -77.6% | max response [11] -1.1% | max response [3] -21.2% and -8.64% | max response [4] -27.5% and -49.1% | Potency [6] | Potency [7] | Potency [8]

Cc1csc(NC(=O)c2sc3nc4c(c(C(F)(F)F)c3c2N)CCC4)n1
inactive: max response [1] -0.546% and -0.36% | max response [2] -22.1% | max response [3] 1.14% and -9.3% | max response [4] -3.35% and -3.51% | outcome [5] | Potency [6] | Potency [7] | Potency [8] | Potency [9] | Potency [10]

CC(C)(N)C(=O)N[C@H](COCc1ccccc1)C(=O)N1CCC2(CC1)CN(S(C)(=O)=O)c1ccccc12
inactive: max response [1] -61% | max response [11] -12.2% and 3.47% | max response [3] -17.9% and 1.97% | max response [4] -13.8% | Potency [6] | Potency [7] | Potency [8] | Potency [9] | Potency [10]
active: Potency [2] 23.5 µM

CNC(=O)c1ccccc1Sc1ccc2c(/C=C/c3ccccn3)n[nH]c2c1
active: Potency [1] 5.8 µM | Potency [2] 23.7 µM and 14.6 µM | Potency [3] 11.6 µM | Potency [4] 8.41 µM and 7.31 µM
inactive: max response [3] -28.7% | Potency [7]
